# Data reported in PubChem BioAssay (Tox21).
# Records with an inconclusive call do not appear. The source holds several records for some structures; these can differ, active in one and inactive in another. Active and inactive are the calls of the source. The call rests on the fitted dose curve; in most records, active means well fitted inhibition curve with a large enough effect in the repeat runs; inconclusive means weak or mixed curves; inactive means no such curve, though single readings can be large or run the other way.
# Target: Cytochrome P450 2C9 (Homo sapiens) (UniProt P11712)
# Sequence (P11712 whole entry, looked up): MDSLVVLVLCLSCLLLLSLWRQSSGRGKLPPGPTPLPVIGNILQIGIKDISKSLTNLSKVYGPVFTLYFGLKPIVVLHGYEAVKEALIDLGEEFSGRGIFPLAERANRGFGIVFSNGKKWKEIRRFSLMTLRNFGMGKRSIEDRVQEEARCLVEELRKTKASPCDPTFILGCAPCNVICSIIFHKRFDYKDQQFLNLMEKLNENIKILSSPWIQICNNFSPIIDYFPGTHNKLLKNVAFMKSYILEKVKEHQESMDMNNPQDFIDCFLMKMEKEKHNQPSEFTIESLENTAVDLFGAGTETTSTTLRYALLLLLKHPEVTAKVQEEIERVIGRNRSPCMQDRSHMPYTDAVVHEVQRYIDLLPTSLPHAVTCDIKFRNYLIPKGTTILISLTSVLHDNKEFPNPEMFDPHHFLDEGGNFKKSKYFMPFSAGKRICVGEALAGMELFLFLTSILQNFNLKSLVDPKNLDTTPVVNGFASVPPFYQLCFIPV
# Experiment: Cytochrome P450 Family 2 Subfamily C Member 9 (CYP2C9) small molecule antagonists: luciferase reporter qHTS assay (AID 1671198)
# Conditions: P450-Glo CYP2C9 enzyme assay, luciferin luminescence; series mostly up to 115 µM; activity change, negative = inhibition: at the top concentration
# Summary of the method: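 CYP2C9 activity was measured with a P450-Glo proluciferin substrate. Enzyme–substrate mix was held with compound for 10 min at room temperature, then NADPH regeneration solution was added for 1 h at 37C. Luciferin product was read as luminescence.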
# Further: nearly all actives have a fitted effect of over 50% in size.
# On the % scale 0 is the no-effect control and ±100 the full control effect; potency means the concentration at half of the fitted maximal effect.
SMILES,Potency,"activity change, negative = inhibition"
CCC(CC)(CC(=O)Nc1cccc(/C=C/c2nc(C3CCC3)cs2)c1)C(=O)O,27.5 µM (active),
CCCc1ccc(OCC(=O)N2CCN(C(=O)COc3ccc(CCC)cc3OC)CC2)c(OC)c1,3.47 µM (active),
CCCCCCCCCCCCCC[N+](C)(C)Cc1ccccc1,80.9 µM (active),
CCCCCCCCCCCCOCCOCCOCCOCCOCCOCCOCCOCCOCCO,15.5 µM (active),
Nc1cc(Cl)c(O)c(Cl)c1,28.3 µM (active),
O=C(O)c1cc(O)c2ccccc2c1O,15.9 µM (active),
C#C[C@]1(OC(C)=O)CC[C@H]2[C@@H]3CCC4=C[C@@H](OC(C)=O)CC[C@@H]4[C@H]3CC[C@@]21C,12.3 µM (active),
CNC(=O)c1ccccc1Sc1ccc2c(/C=C/c3ccccn3)n[nH]c2c1,6.92 µM (active),
CCCC(=O)OCOC(=O)C1=C(C)NC(C)=C(C(=O)OC)C1c1cccc(Cl)c1Cl (stereo unspecified),2.19 µM (active),
CCC(COC(=O)CCS)(COC(=O)CCS)COC(=O)CCS,28.3 µM (active),
CC(C)CCOC(=O)/C=C/c1ccccc1,40.1 µM (active),
CC(=O)c1ccc(C(C)=O)cc1,,-8.18% (inactive)
CCCCNS(=O)(=O)c1ccc(C)cc1,22.4 µM (active),
CCCCCCCC,,-23.7% (inactive)
CN1CCN(Cc2cc(-c3ccc4[nH]c(=O)oc4c3)co2)[C@@H](c2ccc(F)cc2)C1,,-7.87% (inactive)
CCCCN(CCCC)CC(O)c1cc(Cl)cc2c1-c1ccc(Cl)cc1/C2=C/c1ccc(Cl)cc1 (stereo unspecified),17.4 µM (active),
O=C(/C=C/c1ccccc1)OC/C=C/c1ccccc1,31.7 µM (active),
C[C@@H](O)[C@H](N)C(=O)O,,17.9% [at 23.6 µM] (inactive)
O=C(O)[C@H](O)[C@@H](O)[C@H](O[C@@H]1O[C@H](CO)[C@H](O)[C@H](O)[C@H]1O)[C@H](O)CO,,4.36% [at 53 µM] (inactive)
CC(=O)Oc1cc2c(s1)CCN(C(C(=O)C1CC1)c1ccccc1F)C2 (stereo unspecified),13.8 µM (active),
Nc1ccc(Oc2ccc(Cl)cc2)cc1,12.4 µM (active),
CCOC(=O)NNc1ccc(N(CC)CC(C)O)nn1 (stereo unspecified),,-12.7% [at 53 µM] (inactive)

# Target: Cytochrome P450 1A2 (Homo sapiens) (UniProt P05177)
# Sequence (P05177 whole entry, looked up): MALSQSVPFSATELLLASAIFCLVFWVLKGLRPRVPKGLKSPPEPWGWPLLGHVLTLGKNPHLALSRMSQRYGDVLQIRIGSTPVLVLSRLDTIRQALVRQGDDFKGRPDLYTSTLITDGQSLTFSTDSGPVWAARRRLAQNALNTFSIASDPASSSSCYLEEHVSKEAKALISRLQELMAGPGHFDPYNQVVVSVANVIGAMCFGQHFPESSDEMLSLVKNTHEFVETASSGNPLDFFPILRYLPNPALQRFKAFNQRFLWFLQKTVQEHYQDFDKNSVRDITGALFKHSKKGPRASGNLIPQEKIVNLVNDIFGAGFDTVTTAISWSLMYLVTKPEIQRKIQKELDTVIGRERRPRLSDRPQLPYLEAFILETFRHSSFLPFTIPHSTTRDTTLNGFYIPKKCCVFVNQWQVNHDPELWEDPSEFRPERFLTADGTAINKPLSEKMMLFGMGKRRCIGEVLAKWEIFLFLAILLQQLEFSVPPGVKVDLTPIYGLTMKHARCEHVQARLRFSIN
# Experiment: Cytochrome P450 Family 1 Subfamily A Member 2 (CYP1A2) small molecule antagonists: luciferase reporter qHTS assay (AID 1671199)
# Conditions: P450-Glo CYP1A2 enzyme, luciferin luminescence, 1 h; series mostly up to 115 µM; activity change, negative = inhibition: at the top concentration
# Summary of the method: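 Luminescence readout (relative luminescence units) after luciferin detection reagent, 20 min RT. Preceded by 1 h room-temperature CYP1A2 reaction with NADPH regeneration solution following 10 min compound preincubation with enzyme and proluciferin substrate. Furafylline positive control.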
SMILES,Potency,"activity change, negative = inhibition"
O=[N+]([O-])c1ccc(O)cc1C(F)(F)F,35.6 µM (active),
O=C(Nc1ccc2c(O)c(N=Nc3ccc(N=Nc4ccc(S(=O)(=O)O)cc4)cc3)c(S(=O)(=O)O)cc2c1)c1ccccc1,35.6 µM (active),
O=C1CCc2cc(OCCCCc3nnnn3C3CCCCC3)ccc2N1,,11.9% [at 53 µM] (inactive)
CCOC(=O)Cn1cccc1-c1nc(-c2ccc(OC)cc2)c(-c2ccc(OC)cc2)s1,,8.77% [at 53 µM] (inactive)
O=C1CCCCCCCCCCCCCCCO1,,-28.1% (inactive)
CCOC(=O)c1ccc(C2CCC(NC[C@H](O)COc3ccc(O)c(NS(C)(=O)=O)c3)CC2)cc1 (stereo partly specified),,-10.4% (inactive)
Clc1ccnc(Cl)n1,,-17% (inactive)
Cc1cc(-c2ccc(N=Nc3cc(S(=O)(=O)O)c4ccccc4c3N)c(C)c2)ccc1N=Nc1cc(S(=O)(=O)O)c2ccccc2c1N,,-21.4% (inactive)
COC(=O)C1=C(C)NC(C)=C(C(=O)OCCN2CCN(C(c3ccccc3)c3ccccc3)CC2)C1c1cccc([N+](=O)[O-])c1 (stereo unspecified),,-0.34% [at 53 µM] (inactive)
OC/C=C/CO,,-12.8% (inactive)
COc1ccc2cc1Oc1ccc(cc1)C[C@H]1c3c(cc4c(c3Oc3cc5c(cc3OC)CCN(C)[C@@H]5C2)OCO4)CCN1C,,-11.9% [at 53 µM] (inactive)
C#CC1(O)CC[C@H]2[C@@H]3CCC4=CCCC[C@@H]4[C@H]3CC[C@@]21C (stereo partly specified),39.9 µM (active),
CCC(CC)(CC(=O)Nc1cccc(/C=C/c2nc(C3CCC3)cs2)c1)C(=O)O,24.5 µM (active),
CCCc1ccc(OCC(=O)N2CCN(C(=O)COc3ccc(CCC)cc3OC)CC2)c(OC)c1,,-10.5% [at 53 µM] (inactive)
CCCCCCCCCCCCCC[N+](C)(C)Cc1ccccc1,72.1 µM (active) and inactive,
Nc1cc(Cl)c(O)c(Cl)c1,39.9 µM (active),
O=C(O)c1cc(O)c2ccccc2c1O,5.64 µM (active),
C#C[C@]1(OC(C)=O)CC[C@H]2[C@@H]3CCC4=C[C@@H](OC(C)=O)CC[C@@H]4[C@H]3CC[C@@]21C,,-11.4% [at 53 µM] (inactive)
CNC(=O)c1ccccc1Sc1ccc2c(/C=C/c3ccccn3)n[nH]c2c1,2.75 µM (active),
CC(C)CCOC(=O)/C=C/c1ccccc1,22.5 µM (active),
CC(=O)c1ccc(C(C)=O)cc1,28.9 µM (active),
CCCCNS(=O)(=O)c1ccc(C)cc1,31.7 µM (active),
CCCCCCCC,,-27.7% (inactive)
CCCCN(CCCC)CC(O)c1cc(Cl)cc2c1-c1ccc(Cl)cc1/C2=C/c1ccc(Cl)cc1 (stereo unspecified),16.2 µM (active),
O=C(/C=C/c1ccccc1)OC/C=C/c1ccccc1,28.3 µM (active),
C[C@@H](O)[C@H](N)C(=O)O,,12.2% [at 23.6 µM] (inactive)
O=C(O)[C@H](O)[C@@H](O)[C@H](O[C@@H]1O[C@H](CO)[C@H](O)[C@H](O)[C@H]1O)[C@H](O)CO,,1.05% [at 53 µM] (inactive)
CC(=O)Oc1cc2c(s1)CCN(C(C(=O)C1CC1)c1ccccc1F)C2 (stereo unspecified),,4.29% [at 53 µM] (inactive)
Nc1ccc(Oc2ccc(Cl)cc2)cc1,34.8 µM (active),
